# Results from the supplement of paper PMC8728848.
# About 410 targets per protein were measured; listed, in parts, are those with the strongest signals and a random draw of the rest.
# Experiments:
# Test in all cases: glycan array binding signal (z-score within array); higher = stronger binding
# [1] = test system: Fuc(a1-2)Gal(b1-3)GalNAc; conditions: glycan notation: IUPAC condensed, linker removed
# Procedure, shortened: (§1)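 From the Consortium for Functional Glycomics database, 3228 arrays were curated, keeping only those whose protein sequence was available. Binding is given as a within-array Z-score averaged across arrays sharing a protein sequence and across linkers. Negative Z-scores can be read as non-binding.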
# [2] = test system: Fuc(a1-2)Gal(b1-3)GalNAc(a1-3)[Fuc(a1-2)]Gal(b1-4)GlcNAc; conditions: glycan notation: IUPAC condensed, linker removed
# Procedure, shortened: as §1
# [3] = test system: Fuc(a1-2)Gal(b1-3)GlcNAc(b1-3)[Gal(b1-4)GlcNAc(b1-6)]Gal(b1-4)Glc; conditions: glycan notation: IUPAC condensed, linker removed
# Procedure, shortened: as §1
# [4] = test system: Fuc(a1-2)Gal(b1-3)GlcNAc(b1-3)[Neu5Ac(a2-6)Gal(b1-4)GlcNAc(b1-6)]Gal(b1-4)Glc; conditions: glycan notation: IUPAC condensed, linker removed
# Procedure, shortened: as §1
# [5] = test system: Fuc(a1-2)Gal(b1-3)[Fuc(a1-4)]GlcNAc(b1-3)[Gal(b1-4)GlcNAc(b1-6)]Gal(b1-4)Glc; conditions: glycan notation: IUPAC condensed, linker removed
# Procedure, shortened: as §1
# [6] = test system: Fuc(a1-2)Gal(b1-3)[Fuc(a1-4)]GlcNAc; conditions: glycan notation: IUPAC condensed, linker removed
# Procedure, shortened: as §1
# [7] = test system: Fuc(a1-2)Gal(b1-4)GlcNAc(b1-2)Man(a1-3)[Fuc(a1-2)Gal(b1-4)GlcNAc(b1-2)Man(a1-6)]Man(b1-4)GlcNAc(b1-4)GlcNAc; conditions: glycan notation: IUPAC condensed, linker removed
# Procedure, shortened: as §1
# [8] = test system: Fuc(a1-2)Gal(b1-3)GalNAc(a1-3)[Fuc(a1-2)]Gal(b1-4)Glc; conditions: glycan notation: IUPAC condensed, linker removed
# Procedure, shortened: as §1
# [9] = test system: Fuc(a1-2)Gal(b1-3)GalNAc(b1-3)Gal; conditions: glycan notation: IUPAC condensed, linker removed
# Procedure, shortened: as §1
# [10] = test system: Fuc(a1-2)Gal(b1-3)GlcNAc(b1-3)Gal(b1-4)Glc; conditions: glycan notation: IUPAC condensed, linker removed
# Procedure, shortened: as §1
# [11] = test system: Fuc(a1-2)Gal(b1-3)GalNAc(b1-3)Gal(a1-4)Gal(b1-4)Glc; conditions: glycan notation: IUPAC condensed, linker removed
# Procedure, shortened: as §1
# [12] = test system: Fuc(a1-2)Gal(b1-3)GlcNAc; conditions: glycan notation: IUPAC condensed, linker removed
# Procedure, shortened: as §1
# [13] = test system: Fuc(a1-2)Gal(b1-3)[Fuc(a1-4)]GlcNAc(b1-2)Man(a1-3)[Fuc(a1-2)Gal(b1-3)[Fuc(a1-4)]GlcNAc(b1-2)Man(a1-6)]Man(b1-4)GlcNAc(b1-4)GlcNAc; conditions: glycan notation: IUPAC condensed, linker removed
# Procedure, shortened: as §1
# [14] = test system: Fuc(a1-2)Gal(b1-3)GlcNAc(b1-2)Man(a1-3)[Fuc(a1-2)Gal(b1-3)GlcNAc(b1-2)Man(a1-6)]Man(b1-4)GlcNAc(b1-4)GlcNAc; conditions: glycan notation: IUPAC condensed, linker removed
# Procedure, shortened: as §1
# [15] = test system: Fuc(a1-2)Gal(b1-3)[Fuc(a1-4)]GlcNAc(b1-2)Man(a1-3)[Fuc(a1-2)Gal(b1-3)[Fuc(a1-4)]GlcNAc(b1-2)Man(a1-3)]Man(b1-4)GlcNAc(b1-4)GlcNAc; conditions: glycan notation: IUPAC condensed, linker removed; mutation: R125K
# Procedure, shortened: as §1
# [16] = test system: Fuc(a1-2)Gal(b1-4)Fuc(a1-3)]GlcNAc(b1-2)Man(a1-3)[Fuc(a1-2)Gal(b1-4)[Fuc(a1-3)]GlcNAc(b1-2)Man(a1-6)]Man(b1-4)GlcNAc(b1-4)GlcNAc; conditions: glycan notation: IUPAC condensed, linker removed; mutation: R125K
# Procedure, shortened: as §1
# [17] = test system: Fuc(a1-2)Gal(b1-3)[Fuc(a1-4)]GlcNAc(b1-2)Man(a1-6)[Fuc(a1-2)Gal(b1-3)[Fuc(a1-4)]GlcNAc(b1-2)Man(a1-3)]Man(b1-4)GlcNAc(b1-4)[Fuc(a1-6)]GlcNAc; conditions: glycan notation: IUPAC condensed, linker removed
# Procedure, shortened: as §1
# [18] = test system: Fuc(a1-2)Gal(b1-3)GalNAc(b1-4)[Neu5Ac(a2-3)]Gal(b1-4)Glc; conditions: glycan notation: IUPAC condensed, linker removed
# Procedure, shortened: as §1
# [19] = test system: Fuc(a1-2)Gal(b1-3)GalNAc(b1-3)Gal(b1-4)Glc; conditions: glycan notation: IUPAC condensed, linker removed
# Procedure, shortened: as §1
# [20] = test system: Fuc(a1-2)Gal(b1-4)Glc6S; conditions: glycan notation: IUPAC condensed, linker removed
# Procedure, shortened: as §1
# Chain of PILRa (Mus musculus), Q2YSF3 (Q2YSF3 entry or part of it): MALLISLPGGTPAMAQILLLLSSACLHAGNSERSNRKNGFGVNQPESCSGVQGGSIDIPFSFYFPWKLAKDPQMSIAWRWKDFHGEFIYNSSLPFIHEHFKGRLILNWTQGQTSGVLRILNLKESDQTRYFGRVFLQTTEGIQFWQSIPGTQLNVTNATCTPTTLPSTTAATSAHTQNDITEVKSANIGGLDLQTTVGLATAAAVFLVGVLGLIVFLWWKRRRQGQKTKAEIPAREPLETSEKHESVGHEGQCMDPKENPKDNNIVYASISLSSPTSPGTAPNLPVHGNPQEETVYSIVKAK
# Chain of CHI3L1 (Homo sapiens), P36222 (P36222 whole entry): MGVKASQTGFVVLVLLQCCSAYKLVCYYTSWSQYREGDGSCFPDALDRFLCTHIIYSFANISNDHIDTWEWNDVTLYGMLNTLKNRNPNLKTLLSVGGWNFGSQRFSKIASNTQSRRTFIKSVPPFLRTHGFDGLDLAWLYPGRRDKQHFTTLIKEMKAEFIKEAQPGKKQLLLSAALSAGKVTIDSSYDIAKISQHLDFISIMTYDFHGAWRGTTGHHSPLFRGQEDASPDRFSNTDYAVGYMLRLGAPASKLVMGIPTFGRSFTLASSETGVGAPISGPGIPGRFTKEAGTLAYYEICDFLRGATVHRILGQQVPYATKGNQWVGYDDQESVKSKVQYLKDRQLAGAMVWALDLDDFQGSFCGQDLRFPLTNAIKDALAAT
# Chain of PILRb (Mus musculus), Q2YSF2 (Q2YSF2 entry or part of it): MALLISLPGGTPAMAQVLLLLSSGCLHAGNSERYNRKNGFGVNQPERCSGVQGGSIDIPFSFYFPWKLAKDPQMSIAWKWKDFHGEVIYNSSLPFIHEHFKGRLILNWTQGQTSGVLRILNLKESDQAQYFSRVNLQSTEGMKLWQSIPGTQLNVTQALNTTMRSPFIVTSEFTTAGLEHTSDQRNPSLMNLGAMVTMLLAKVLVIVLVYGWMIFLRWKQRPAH
# Chain of C3b (Homo sapiens), P01024 (P01024 23-667): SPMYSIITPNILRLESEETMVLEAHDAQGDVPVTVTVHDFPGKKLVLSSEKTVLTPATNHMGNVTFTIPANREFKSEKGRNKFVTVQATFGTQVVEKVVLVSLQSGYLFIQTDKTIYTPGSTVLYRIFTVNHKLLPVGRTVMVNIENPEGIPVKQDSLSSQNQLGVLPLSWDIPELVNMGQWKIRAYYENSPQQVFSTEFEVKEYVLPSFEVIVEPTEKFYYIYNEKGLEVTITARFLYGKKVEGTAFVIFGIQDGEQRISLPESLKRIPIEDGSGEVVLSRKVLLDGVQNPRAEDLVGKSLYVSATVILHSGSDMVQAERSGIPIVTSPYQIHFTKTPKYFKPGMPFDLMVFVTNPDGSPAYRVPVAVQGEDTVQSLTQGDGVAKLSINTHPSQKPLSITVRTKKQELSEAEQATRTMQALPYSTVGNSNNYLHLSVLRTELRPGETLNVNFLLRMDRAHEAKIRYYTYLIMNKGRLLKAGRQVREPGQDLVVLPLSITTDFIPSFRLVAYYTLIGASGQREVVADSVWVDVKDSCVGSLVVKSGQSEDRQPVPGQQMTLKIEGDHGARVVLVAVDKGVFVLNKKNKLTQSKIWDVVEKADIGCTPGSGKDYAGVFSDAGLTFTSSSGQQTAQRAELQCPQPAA
# Chain of Avaren (Actinomycete K97) (chain, as listed by the source): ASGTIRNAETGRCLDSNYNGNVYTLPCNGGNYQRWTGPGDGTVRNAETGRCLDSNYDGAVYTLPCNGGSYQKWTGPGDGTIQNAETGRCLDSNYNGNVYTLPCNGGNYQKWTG
# Chain of 6RG (Lolium perenne) (chain, as listed by the source): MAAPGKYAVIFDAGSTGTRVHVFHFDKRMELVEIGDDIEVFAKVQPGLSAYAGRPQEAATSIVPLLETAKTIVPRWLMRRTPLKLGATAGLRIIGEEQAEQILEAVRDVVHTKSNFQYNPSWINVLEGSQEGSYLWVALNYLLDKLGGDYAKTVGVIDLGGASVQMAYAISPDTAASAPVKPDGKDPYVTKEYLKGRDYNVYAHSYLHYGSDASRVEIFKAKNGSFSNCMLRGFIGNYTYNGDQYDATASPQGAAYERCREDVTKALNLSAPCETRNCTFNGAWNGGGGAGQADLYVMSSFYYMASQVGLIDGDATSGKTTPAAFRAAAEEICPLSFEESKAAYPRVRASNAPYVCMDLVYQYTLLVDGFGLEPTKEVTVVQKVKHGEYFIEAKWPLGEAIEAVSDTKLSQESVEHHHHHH
# Chain of Aggrecan (Rattus norvegicus), NP_071526 (chain, as listed by the source): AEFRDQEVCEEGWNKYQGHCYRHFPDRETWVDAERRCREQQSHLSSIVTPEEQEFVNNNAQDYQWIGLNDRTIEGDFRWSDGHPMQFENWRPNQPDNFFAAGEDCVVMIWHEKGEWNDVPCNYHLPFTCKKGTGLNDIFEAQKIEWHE
# Chain of Regenerating Gene IV (Homo sapiens), Q9BYZ8 (Q9BYZ8 whole entry, looked up): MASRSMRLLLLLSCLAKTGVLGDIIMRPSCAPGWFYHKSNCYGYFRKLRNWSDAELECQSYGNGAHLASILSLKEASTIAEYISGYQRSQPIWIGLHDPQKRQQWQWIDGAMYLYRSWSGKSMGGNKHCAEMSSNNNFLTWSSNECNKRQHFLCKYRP
# Chain of CHT (Homo sapiens) (chain, as listed by the source): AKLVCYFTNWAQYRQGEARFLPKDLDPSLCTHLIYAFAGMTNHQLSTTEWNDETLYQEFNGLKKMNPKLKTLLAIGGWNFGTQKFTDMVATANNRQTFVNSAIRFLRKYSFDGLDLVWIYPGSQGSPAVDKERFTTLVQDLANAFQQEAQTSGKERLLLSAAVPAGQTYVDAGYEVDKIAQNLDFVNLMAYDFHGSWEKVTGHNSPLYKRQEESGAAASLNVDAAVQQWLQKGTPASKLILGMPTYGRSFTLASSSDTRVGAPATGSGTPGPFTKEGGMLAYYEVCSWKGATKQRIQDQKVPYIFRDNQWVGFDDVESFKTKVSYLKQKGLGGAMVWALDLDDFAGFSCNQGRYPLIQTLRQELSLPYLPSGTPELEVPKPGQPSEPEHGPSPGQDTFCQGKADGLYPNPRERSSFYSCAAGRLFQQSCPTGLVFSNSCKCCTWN
substance,measurement,setting,value
CHT (Homo sapiens),glycan array binding signal (z-score),"[1]; mutation: D138V, E140I",0.451
Avaren (Actinomycete K97),glycan array binding signal (z-score),[2],-0.138
same,glycan array binding signal (z-score),[3],-0.128
MpAFP RI GFP (Marinomonas primoryensis),glycan array binding signal (z-score),[4],-0.127
same,glycan array binding signal (z-score),[5],-0.303
same,glycan array binding signal (z-score),[6],-0.05
same,glycan array binding signal (z-score),[7],-0.295
"PILRa (Mus musculus), Q2YSF3",glycan array binding signal (z-score),[8],0.037
same,glycan array binding signal (z-score),[9],0.134
same,glycan array binding signal (z-score),[1],-0.151
same,glycan array binding signal (z-score),[10],-0.127
same,glycan array binding signal (z-score),[3],-0.176
"PILRb (Mus musculus), Q2YSF2",glycan array binding signal (z-score),[11],-0.245
same,glycan array binding signal (z-score),[12],-0.281
same,glycan array binding signal (z-score),[13],2.44
"Siglec-8 (Homo sapiens), Q9NYZ4",glycan array binding signal (z-score),[8]; mutation: R125K,0.206
same,glycan array binding signal (z-score),[11]; mutation: R125K,-0.14
same,glycan array binding signal (z-score),[1]; mutation: R125K,-0.339
same,glycan array binding signal (z-score),[14],0.028
same,glycan array binding signal (z-score),[15],1.44
same,glycan array binding signal (z-score),[16],2.42
"CHI3L1 (Homo sapiens), P36222",glycan array binding signal (z-score),[14],-0.032
same,glycan array binding signal (z-score),[17],0.653
same,glycan array binding signal (z-score),[6],5.09
"Aggrecan (Rattus norvegicus), NP_071526",glycan array binding signal (z-score),[11],-0.123
"C3b (Homo sapiens), P01024",glycan array binding signal (z-score),[11],0.194
same,glycan array binding signal (z-score),[18],0.329
6RG (Lolium perenne),glycan array binding signal (z-score),[19],7.3
same,glycan array binding signal (z-score),[10],6.52
"Regenerating Gene IV (Homo sapiens), Q9BYZ8",glycan array binding signal (z-score),[20],2.53
